Hits are enriched below; roughly 27% of the tested compounds scored in any of these assays.
Cav3 T inh = inhibitors of human Cav3.2 T-type calcium channel | Cav3.2-expressing cells, Fluo-4 calcium fluorescence FDSS; hits give low values | B-score at 10 µM | actives 4% (n = 100,000) | AID 449739;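 active = single-dose well whose peak fluorescence ratio is a statistical outlier from its plate by either plate-standardised score or position-corrected B-score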
CYP2C19 activ = cytochrome P450 2C19 (human) activation. P33261. recombinant CYP2C19, luciferin-H EGE luminescence; hits give high values; 0 = fully inhibited enzyme, 1 = untreated enzyme. activation factor at 5 µM. 96,000 tested, under 10 active;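 active = activation factor of at least 2 at 5 µM in the primary screen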
Target sequence (P33261 whole entry, looked up): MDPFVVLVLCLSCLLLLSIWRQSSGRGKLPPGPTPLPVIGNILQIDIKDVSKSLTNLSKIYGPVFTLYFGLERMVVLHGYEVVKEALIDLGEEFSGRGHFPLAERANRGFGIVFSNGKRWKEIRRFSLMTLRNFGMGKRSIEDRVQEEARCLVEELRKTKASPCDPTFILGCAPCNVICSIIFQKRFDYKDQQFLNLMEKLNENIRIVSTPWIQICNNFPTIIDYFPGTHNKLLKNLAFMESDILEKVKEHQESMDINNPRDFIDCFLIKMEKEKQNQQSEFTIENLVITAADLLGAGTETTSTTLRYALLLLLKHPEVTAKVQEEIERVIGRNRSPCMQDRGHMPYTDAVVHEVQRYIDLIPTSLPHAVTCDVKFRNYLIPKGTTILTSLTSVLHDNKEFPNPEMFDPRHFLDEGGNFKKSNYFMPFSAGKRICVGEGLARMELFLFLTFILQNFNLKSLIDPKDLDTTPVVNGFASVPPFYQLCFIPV
CYP2C9 activ = increases human cytochrome P450 2C9 activity | P11712 | recombinant CYP2C9, luciferin-H conversion, luminescence; hits give high values; factor 1 = untreated enzyme, 0 = blocked | actives 1.4% (n = 96,000) | activation factor at 5 µM;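 active = activation factor of 2 or more for CYP2C9 at a 5 µM dose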
CYP2C19 inhib = blocks human cytochrome P450 2C19 | P33261 | CYP2C19 Supersomes, luciferin-H EGE luminescence, 30 min | inhibition, % at 5 µM | actives 21% (n = 96,000) | AID 778;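 active = CYP2C19 inhibition above a set limit at 5 µM in the primary screen, cut at about 50% in these data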
CYP2C9 inhib = blocks human cytochrome P450 2C9 | P11712 | CYP2C9 Supersomes, luciferin-H conversion, luminescence | inhibition, % at 5 µM | actives 20% (n = 96,000) | AID 777;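 active = blocking of liver enzyme CYP2C9 beyond about 50% at 5 µM, limit read from the data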
Large screens that a line does not name were inactive.

COc1ccc(N(C)S(=O)(=O)c2cccc(C(=O)NC3=NCCS3)c2)cc1	CYP2C9 inhib 63.8
CCOC(=O)C(C)Sc1nnc(-c2ccccc2O)n1-c1ccc(C)cc1 (stereo not given)	none
CCOC(=O)c1ccc(NC(=O)c2ccc3c(c2)OCO3)cc1	none
CN1CCC(N(C)C(=O)c2ccccc2Nc2ccc(SC(F)F)cc2)CC1	none
FC(F)(F)c1nnc(-c2ccccc2)nc1Oc1ccc(Cl)cc1Cl	CYP2C19 inhib 61 (no result: Cav3 T inh)
C=CCn1c(SCC(=O)Nc2cc3oc4ccccc4c3cc2OC)nnc1-c1cnccn1	Cav3 T inh -4.2, CYP2C19 inhib 75, CYP2C9 inhib 95
COc1ccc(OC)c(C2Nc3nc4ccccc4n3C(C)=C2C(=O)Nc2ccc(C)cc2C)c1 (stereo not given)	none
CCC(C(=O)c1ccc(O)cc1)c1ccccc1 (stereo not given)	CYP2C19 inhib 52
CCS(=O)(=O)NCCc1cc2ccc(C)cc2[nH]c1=O	none
COCCCNC(=O)C(=O)NCCCOC(C)C	none
CC(=O)OCc1c(C(F)(F)F)nn(C)c1Oc1cccc(C(F)(F)F)c1	Cav3 T inh -4.2, CYP2C19 inhib 74
CCNC(=O)CCS(=O)(=O)c1ccc2ccccc2c1	none (no result: CYP2C19 activ, CYP2C9 activ, CYP2C19 inhib, CYP2C9 inhib)
O=C(CNC(=O)c1ccc(Cl)cc1Cl)NCCCn1ccnc1	CYP2C19 inhib 69.3, CYP2C9 inhib 51.4
CCOC(=O)C1CCCN(Cc2cc(Br)c(OC)cc2OC)C1 (stereo not given)	CYP2C19 inhib 84
COc1ccccc1-c1nc(C#N)c(N2CCN(Cc3ccccc3)CC2)o1	none
COC(=O)C1=C(N)Oc2cc(C)n(CCCn3ccnc3)c(=O)c2C1c1ccc(Cl)cc1 (stereo not given)	CYP2C19 inhib 99, CYP2C9 inhib 97
O=C(CSC1=Nc2ccccc2C2=NC(CC(=O)NC3CCCCC3)C(=O)N12)NCc1ccco1 (stereo not given)	none
Cc1occc1C(=O)N/N=C/c1cccs1	none
CN(C)c1oc(-c2ccco2)nc1C#N	none
CC1=C(C(=O)OCc2ccc3c(c2)OCO3)C(c2ccccc2)NC(=O)N1 (stereo not given)	none
Cc1ccccc1N/C(SCc1ccc(Cl)cc1)=C(/C#N)C(=O)NCc1ccco1	Cav3 T inh -5.5, CYP2C19 inhib 85, CYP2C9 inhib 55
COc1ccc2c(c1)N(C)/C(=C1/SC(=NCc3ccccc3)N(c3ccccc3)C1=O)S2	none
COc1cccc(N2CCN(C(=O)c3cccnc3)CC2)c1	CYP2C19 inhib 70.9
O=C(CCCn1c(=S)[nH]c2cc3c(cc2c1=O)OCO3)N1CCc2ccccc2C1	CYP2C9 inhib 57
O=c1oc2ccccc2n1CCn1c2ccccc2c2nc3ccccc3nc21	CYP2C19 inhib 78, CYP2C9 inhib 64
Cc1c(C(c2ccc([N+](=O)[O-])cc2)c2c(C)n(C)n(-c3ccccc3)c2=O)c(=O)n(-c2ccccc2)n1C	none
O=C(C1CCN(S(=O)(=O)N2CCC3(CC2)OCCO3)CC1)N1CCC(Cc2ccccc2)CC1	CYP2C19 inhib 58, CYP2C9 inhib 76
Cc1ccnc(NC(=O)CCC(=O)N(CC(=O)NC2CCCCC2)c2ccc3c(c2)OCO3)c1	Cav3 T inh -4.5, CYP2C9 inhib 75
CCOC(=O)/C(=C\c1ccccc1)C(=O)c1cc(C(C)=O)c(Nc2ccccc2)s1	CYP2C19 inhib 92, CYP2C9 inhib 98
COc1ccc(C(=O)COC(=O)[C@H](C)Nc2ccc(C(F)(F)F)cc2[N+](=O)[O-])cc1	CYP2C9 inhib 75
COC(=O)C1C(=O)/C(=C(/C)N2CCCC2)C(=O)CC1(C)C (stereo not given)	none
O=C(c1ccco1)N(CCC(c1ccccc1)c1ccco1)Cc1ccc(F)cc1 (stereo not given)	Cav3 T inh -3.9, CYP2C9 inhib 85
O=C(NC1CSC/C1=N\O)c1ccccc1 (stereo not given)	none
CC(C)(C)c1ccc(S(=O)(=O)N2C=CC(C(F)(F)F)=NCC2)cc1	CYP2C19 inhib 86
O=S(=O)(N1CCOCC1)n1cnc2ccccc21	none
Cc1ccc(OCc2nnc(SCc3nc4ccccc4[nH]3)n2Cc2ccco2)cc1	Cav3 T inh -8.5, CYP2C9 inhib 65
CCc1cc(C(N)=S)ccn1	none (no result: CYP2C19 activ, CYP2C9 activ, CYP2C19 inhib, CYP2C9 inhib)
On1c2c(c3c4nonc4ccc31)CCCC2	Cav3 T inh -5.8 (no result: CYP2C19 activ, CYP2C9 activ, CYP2C19 inhib, CYP2C9 inhib)
c1ccc(OCc2nc(-c3cccs3)no2)cc1	CYP2C19 inhib 74, CYP2C9 inhib 62
Cc1ccc(NC(=O)N(Cc2ccco2)C(C)c2ccco2)cc1C (stereo not given)	Cav3 T inh -4.6
COC(=O)CN(C#N)c1nc(SC)nc(N(C)C)n1	CYP2C19 inhib 55.5
Cc1cc(C(F)(F)F)n(-c2nc(C(=O)Nc3ccccc3Oc3ccccc3)cs2)n1	Cav3 T inh -4.4
O=C(Cn1c(-c2cscn2)nc2ccccc21)Nc1ccc2ccccc2c1	Cav3 T inh -4.8, CYP2C9 inhib 63.0
Cc1ccc(/C=C/C(=O)c2ccccc2)cc1	none (no result: CYP2C19 activ, CYP2C9 activ, CYP2C19 inhib, CYP2C9 inhib)
COc1ccnc(Oc2ccc(C)cc2C)c1C#N	none
O=C(OC(C(=O)NC1CCCC1)c1ccccn1)c1cccs1 (stereo not given)	none
COC(=O)c1ccc2c(=O)n(CC3CCCO3)c(SCC(=O)Nc3ccccc3Cl)nc2c1 (stereo not given)	none
Cc1ccc(-n2ncc3c(=O)n(CC(=O)NCc4ccco4)cnc32)cc1C	none
O=C(NCc1ccccc1)C1CCN(S(=O)(=O)N2CCCCCC2)CC1	none (no result: CYP2C19 activ, CYP2C9 activ, CYP2C19 inhib, CYP2C9 inhib)
C=C1CCN([C@@H](Cc2ccccc2)C(=O)Nc2ccc(OC)cc2)S(=O)(=O)c2ccccc21	none (no result: CYP2C19 activ, CYP2C9 activ, CYP2C19 inhib, CYP2C9 inhib)
CCN(CC)S(=O)(=O)c1csc(C(=O)NC2CCCCC2)c1	CYP2C9 inhib 61.8
Cc1cccc(-n2c(SCC(=O)NCc3ccco3)nc3ccccc3c2=O)c1	none
Cn1c(/C=N/NC(=O)c2ccccc2)nc2ccccc21	none
O=C(CCCC(=O)N(c1ccc2c(c1)OCCO2)C(C(=O)NC1CCCCC1)c1ccc(Cl)cc1)Nc1ccccn1 (stereo not given)	CYP2C19 inhib 55, CYP2C9 inhib 52
CSc1ccc(S(=O)(=O)NC2CCCCCC2)cc1	CYP2C19 inhib 95
O=C(NCc1ccco1)c1ccc2nc3sc4c(c3c(=O)n2c1)CCCC4	none
Cc1cccc(N(CC(=O)NCCSCc2ccco2)S(=O)(=O)c2ccccc2)c1	Cav3 T inh -4.1, CYP2C19 inhib 68, CYP2C9 inhib 71
COC(=O)c1ccc(NC(=S)N2CCN(Cc3cccc(C)c3)CC2)cc1	Cav3 T inh -4.4
O=C(Nc1nnc(-c2ccccc2)s1)c1cc(S(=O)(=O)N2CCOCC2)c(Cl)cc1Cl	none
CCOc1ccc(NS(=O)(=O)c2ccc(OCC(=O)N3CCCC3)cc2)cc1	none

Source: PubChem BioAssay (several laboratories)
